From PubChem BioAssay
A selection: hits, their analogues and other compounds. The true share with any hit is near 7%.
DRD3 antagonist = qHTS of D3 Dopamine Receptor Antagonist: qHTS; D(3) dopamine receptor (Homo sapiens), P35462; D3R cells, DiscoveRx beta-arrestin luminescence, antagonist mode; hits give low values; max response, negative = inhibition, %; 360,000 compounds, 2.5% hits; AID 652054, 2013; in the data active means max response below about -50%; inconclusive means no clear call, values can overlap the other calls; further: on the % scale 0 is the no-effect control and ±100 the full control effect
Target sequence (P35462 whole entry, looked up): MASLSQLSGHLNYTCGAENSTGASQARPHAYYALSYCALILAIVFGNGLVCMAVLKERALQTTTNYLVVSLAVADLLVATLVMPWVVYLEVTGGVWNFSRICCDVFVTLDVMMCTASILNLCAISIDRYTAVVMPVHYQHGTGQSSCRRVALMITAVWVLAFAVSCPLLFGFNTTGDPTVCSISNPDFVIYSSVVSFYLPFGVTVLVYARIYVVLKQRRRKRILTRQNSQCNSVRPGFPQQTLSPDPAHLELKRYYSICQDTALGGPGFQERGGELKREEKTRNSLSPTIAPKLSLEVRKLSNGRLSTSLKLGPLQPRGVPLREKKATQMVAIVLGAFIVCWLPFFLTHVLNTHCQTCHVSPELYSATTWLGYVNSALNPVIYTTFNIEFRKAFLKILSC
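Cells plated overnight at 1500 cells/well, then exposed to library compounds with dopamine controls for 90 minutes at 37 degrees C. DiscoveRx reagent added for 30–60 minutes at room temperature; luminescence read, quantitative HTS format.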
IL-1B inflam inh = qHTS for Inhibitors of Inflammasome Signaling: IL-1-beta AlphaLISA Primary Screen. THP-1 LPS/ATP IL-1B secretion, AlphaLISA, 16 h; hits give low values. activity change, % at 57.5 µM. 360,000 compounds, 4.7% hits; in the data active means activity change below about -50%; inconclusive means mostly about -30% to -49%; further: on the % scale 0 is the no-effect control and ±100 the full control effect
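THP-1 cells pretreated 1 hr with compounds (up to 57.5 uM final), then stimulated with LPS (250 ng/mL final) plus ATP (1.25 mM final); secreted IL-1B measured by AlphaLISA after 16 hr, decreased signal indicating inhibition.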
ATXN viability = Viability Counterscreen for Primary qHTS for Inhibitors of ATXN expression | 400,000 compounds, 0.49% hits | Potency, µM (titrated, usually from 56.7 µM), actives largely listed as cytotoxic | S2 cells (HEK-293 line with an ATXN2-luciferase reporter) viability, CellTiter-Fluor protease fluorescence, 24 h; further: potency means the concentration at half of the fitted maximal effect; nearly all actives have a fitted effect of over 40% in size
Integrin act MD = qHTS for Activators of Integrin-Mediated Alleviation for Muscular Dystrophy | 350,000 compounds, 0.064% hits | Potency, µM (doses to about 38.3 µM), for inactives: at the top dose activation, usual class: activators | alpha7betagal myoblasts, beta-gal FDG fluorescence, 48 h;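 further: potency means the concentration at half of the fitted maximal effect; 100% = response of the positive control SU9516; nearly all actives have a fitted effect of over 60% in size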
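Alpha7betagal+/- myoblasts (passage 13) were plated 16-24 hr, then exposed to compounds (1:260 dilution of DMSO stock) for 48 hours at 37C. After MPER lysis, β-galactosidase reporter activity was read as FDG fluorescence (ex 480/em 540) after 30 minutes.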
ATXN2 expr inh = Primary qHTS for Inhibitors of ATXN expression | HEK-293 ATXN2-luciferase reporter, luminescence, 24 h | Potency, µM (doses to about 57 µM), for the others: at the highest dose activity change, negative = inhibition, usual class: inhibitors | 360,000 compounds, 0.72% hits; further: potency means the concentration at half of the fitted maximal effect; on the % scale 0 is the no-effect control and ±100 the full control effect; nearly all actives have a fitted effect of over 55% in size
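qHTS (up to 57 uM final) was run with 24 h compound exposure of reporter cells at 37 °C. Each well was multiplexed: SteadyGlo luminescence measured ATXN2-luciferase expression after a fluorogenic Gly-Phe-AFC viability readout (25 uM final).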
DRD3 agonist = qHTS of D3 Dopamine Receptor Agonist: qHTS. D(3) dopamine receptor (Homo sapiens), P35462. D3R DiscoveRx beta-arrestin cells, luminescence, 90 min. max activation, %. 410,000 compounds, 0.58% hits; in the data active means max activation above about 30%; further: 0% is about no effect
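Cells at 1500/well, incubated overnight, then treated with pinned compounds (dopamine as control) for 90 min at 37 degrees C. DiscoveRx reagent added for 30 - 60 minutes at room temperature; luminescence read.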
* hit, by the source's call; i = inactive; ? = inconclusive; / = no result given; [ ] = dose if it differs, or a comment. Unless noted, the call rests on the fitted dose curve; in most records, active means well fitted curve in the direction sought with a large enough effect; inconclusive means small, poorly fitted or top-dose-only effect, or another doubt; inactive means no such curve, though single readings can be large; an effect the other way counts as inactive or inconclusive.

SMILES	DRD3 antagonist	IL-1B inflam inh	ATXN viability	Integrin act MD	ATXN2 expr inh	DRD3 agonist
CCN(CC)CCC(=O)N1c2ccccc2Sc2ccc(NC(=O)OC)cc21	-17	-79*	i	-4%	-3%	-16
COc1ccc(OCCN2CCC(C(=O)NC(c3ccc(Cl)cc3)c3cccnc3)CC2)cc1 (centres undefined)	20	-12	i	/	-21%	-15
Oc1[nH]c2ccc(Br)cc2c1N=Nc1ccc(C(F)(F)F)cn1	10	-57*	i	-41%	1%	1
COc1ccc(-c2cc(=O)oc3c4c(ccc23)OCN(Cc2ccccc2)C4)cc1	/	/	i	/	-12%	-2
O=C(CN1CCC(N2CCCCC2)CC1)N1CCCc2ccccc21	-76*	0	i	-26%	-1%	-7
Cc1onc(-c2ccccc2Cl)c1C(=O)N1CCC(Cc2ccccc2)CC1	7	-92*	i	-16%	-22%	-2
Cc1cc(=O)[nH]c(N=N/C(=N/Nc2ccccc2C)c2ccccc2)n1	?	161	?	-2%	2.5µM*	-3
OCCOCCn1c(C2CCCN2c2nc(-c3ccc(F)cc3)cs2)nc2cc(Cl)c(Cl)cc21 (centres undefined)	-11	-54*	?	-12%	?	-11
Cc1nc2nc(NC(=O)c3ccccc3F)[nH]n2c(=O)c1Cl	/	/	/	/	/	-12
CCOc1cc2c(C#N)c(N3CCCCC3)nc(N)c2c(N)n1	-3	0	i	-19%	84%	9
O=[N+]([O-])c1ccc(Nc2nc(N/N=C/c3cccc(F)c3)nc(N3CCCC3)n2)cc1	16	?	?	28%	-8%	5
O=C(NC1CCN(Cc2ccc3ccccc3c2)CC1)c1ccccc1	-74*	-16	i	15%	?	-19
O=S(=O)(c1cccs1)N1CCC(CO)(Cc2cccc(F)c2)CC1	-10	-2	i	?	-19%	3
CCOC(=O)C1(Cc2cccc(OC)c2)CCN(Cc2ccc(C)s2)CC1	3	-118*	i	-53%	-8%[11.3 µM]	-15
O=C(CCN1C(=O)/C(=C\c2ccccc2F)SC1=S)N1CCOCC1	-18	-2	?	0%	/	-5
COc1ccc(-c2oc3ccc(N4CCOCC4)cc3c2C#CCO)cc1	95	-23	?	-16%	?	18
CC(Oc1cc2oc(=O)cc(-c3ccccc3)c2cc1Cl)C(=O)NCC1CCC(C(=O)O)CC1 (centres undefined)	24	20	i	32%	-2%	3
CCCNc1ccc(-c2nc(-c3ccco3)no2)cc1[N+](=O)[O-]	/	/	i	/	60%	7
CC1=C(C(=O)N2CCOCC2)CC(CC(=O)NC2CCCCC2)C(=O)N1Cc1ccc(C(C)(C)C)cc1 (centres undefined)	-17	-13	i	4%	-16%	3
CC(C)Oc1ccc(C(=O)NC2CCN(Cc3ccccc3)CC2)cc1	12	-84*	i	-44%	-26%	-5
CN(C)CCCN(C(=O)CCOc1ccccc1)c1nc2c(F)cccc2s1	-99*	-60*	/	-66%	-32%	-14
CC(=O)Nc1ccc(CNc2nc(NCC3CC3)nc3ccsc23)cc1	0	-105*	i	/	-13%	-11
O=c1/c(=C/c2ccco2)sc2n1CN(c1cccc(Br)c1)CN=2	-61*	-50*	i	39%	-9%	1
CCOc1ccccc1NC(=O)CCSc1nc2n[nH]c(C)c2c(=N)n1-c1ccccc1Cl	26	45	i	-4%	-30%	30*
Cc1ccc2nc(N(CCCN(C)C)C(=O)c3ccc4c(c3)CCCC4)sc2c1	?	-100*	/	-46%	?	-19
CCCCOc1ccc(C(=O)OC2CC(C)N(C)CC2C)cc1 (centres undefined)	0	-54*	i	-52%	-6%	-5
